Each structure is given as a SMILES string. Values joined by “and” are separate entries in the source; they are usually repeats but may differ in a detail not shown here. Equal entries are not always repeated. This is part of a sample that, as a whole, favours compounds with a hit. Of some 83,000 tested, about 20% had one in any assay.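 In brief: 96-well plates, 48 h treatment, single concentration, percent growth endpoint.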 Unmarked numbers belong to inactive results. Active and inactive are the calls of the source.

The subject of one experiment is SK-MEL-28 melanoma. The experiment in a line: NCI-60 one-dose screen, 48 h (100 = growth as untreated, 0 = no growth, -100 = all killed). The conditions noted are these: 10 µM. The method, then: Growth inhibition of the SK-MEL-28 human tumor cell line is measured as a screen for anti-cancer activity. Cells are grown in 96 well plates and exposed to the test compound for 48 hours. Compounds are tested at a single concentration, which is 10^-5 M for most compounds. The reported endpoint is percent growth (GI% or GIPRCNT), where numbers from 0 - 100% represent growth inhibition, and numbers from -100% - 0 represent cell death. For example, a value of 40 represents 60% growth inhibition. A value of 0 means no net growth occurred over the course of the experiment. A value of -40 indicates 40% of cells at the beginning of the experiment died by the end of the experiment. A value of -100 means all cells are dead at the end of the experiment.
NCI-60 Human Tumor Cell Lines Screen was performed using the standard one-dose NCI protocol, which is described in more detail at https://dtp.cancer.gov/discovery_development/nci-60/default.htm.
Compounds with GIPRCNT values below 10 were considered active. Activity score was based on GIPRCNT using the following formula: […]
Score is 0 for GIPRCNT values of 100 or above, 50 for GIPRCNT values of 0, and 100 for GIPRCNT values of -100.
As for `COc1ccc(C(=O)/C=C/c2ccc(OCc3cccc(C(F)(F)F)c3)c(OC)c2)cc1OC`, the growth is 101%.

Staying with this experiment, now noted: 10 µM unless noted.
As to `[Cu+].[NH-][C@H]1C[N-]C(=O)[C@H]([C@H]2CCN=C(N)N2)[N-]C(=O)/C(=C\NC(N)=O)[N-]C(=O)[C@H](CNC(=O)C[C@@H](N)CCCN)[N-]C(=O)[C@H](CO)[N-]C1=O`, the growth is 110%.

Take `Fc1ccc(NC(c2ccc(F)cc2)C2CCN(CCCCc3ccccc3)CC2)cc1` (stereo not given): the growth was 60.1%.

As for `CN1CCN(c2ccc(Nc3ncc(C(N)=O)c(NCCCNC(=O)C4CCC4)n3)cc2)CC1`, the growth was 103%.

As to `COc1ccc(-c2cc3cnc4ccccc4c3oc2=O)cc1`, the growth was 100%.

For the molecule `COC(=O)c1nc(-c2ccccc2)oc1S(=O)(=O)N(C)CCO`, the growth is 69.8%.

Turning to `O=C1CCCCN1CCCCC#Cc1cccc(C#Cc2cccnc2)c1`, the growth is 107%.

As for `N#CC1C(=O)c2ccccc2C1c1ccccc1` (stereo not given), the growth is 107% and 117%.

With `O=C(Nc1ccc(F)cc1)c1cc2cc(Nc3nc(-c4ccccc4)nc4ccccc34)ccc2oc1=O`, the growth is 111%.

As to `CC(Sc1ccccc1)C(=O)O` (stereo not given), the growth was 106%.

On to `O=C(CN1C(=O)S/C(=C\C(Cl)=C\c2ccccc2)C1=O)NC1C=CS(=O)(=O)C1` (stereo not given), for which the growth was -9.63% (active).

Take `Clc1ccc2c(NCCN3CCN(c4ccnc(N5CCCC5)n4)CC3)ccnc2c1`: the growth was -17.6% (active).

Consider `Cc1nnc(NS(=O)(=O)c2ccc(N=Nc3ccc(N)nc3N)cc2)s1`, for which the growth was 111% and 116%.

Take `CC(=O)c1c(C)nc2ccccc2c1/C=C/c1cccc(C)c1`: the growth was 75%.

Turning to `O=C(CCCCCCCCC(=O)N/N=C\c1ccccc1O)N/N=C\c1ccccc1O`, the growth was 35.6%.

Consider `CCCCCCCCCCCCC[C@H](O)C[C@H](O)[C@H](C)N`, for which the growth was 115% [1.25 µM].

Take `CCCCCCCCCCCCCCCCCCOc1cccc(CC(=O)OCC[N+](CC)(CC)CC)c1`: the growth is 92.8%.

Regarding `O=C(/C=C\c1ccc(Cl)c(Cl)c1)c1ccccc1`, the growth is 102% and 108%.

As to `CCCCC#Cc1c(/C=C(\CCCC)SCC)n(C)c(=O)[nH]c1=O`, the growth was 118%.

For the molecule `Cn1cc(-c2csc(-c3c[nH]c4ccc(F)cc34)n2)c2cnccc21`, the growth was -95.9% (active).

In the case of `O=C(Oc1ccc(CO[N+](=O)[O-])cc1)c1ccccc1`, the growth was -71.9% (active).

As to `CCN(CC)CCOc1ccc(/C(=C(\Cl)c2ccccc2)c2ccccc2)cc1`, the growth is -28% (active) and -41.1% (active).

With `COC1=CC(=O)C(OC)=C(O)C1=O`, the growth was 102%.

For the molecule `COc1ccc(-c2nnc3n(C)c(=O)c4ccccc4n23)cc1O`, the growth was 50.9%.

Turning to `COc1ccc(-c2cc(-c3cccnc3)nc3sc4c(Cl)nnnc4c23)cc1OC`, the growth was 112%.

In the case of `C=C(CN1CC=CCC1)[C@@H]1CC[C@]2(COC(C)=O)CC[C@]3(C)[C@H](CC[C@@H]4[C@@]5(C)CC[C@H](O)C(C)(C)[C@@H]5CC[C@]43C)[C@@H]12`, the growth is 105%.

`Cc1ccc(-c2nc(SCC(=O)c3ccc(C#N)cc3)[nH]c(=O)c2C#N)cc1`: the growth was 103%.

Regarding `COC(=O)[C@H]1Cc2c([nH]c3ccccc23)[C@@H](c2cccs2)N1`, the growth is 107%.

`CN1CCN(CCNC(=O)c2cccc(CN3c4cccc5c4C(=Cc4cccnc43)N(C)C5=O)c2)CC1`: the growth was 67.8%.

For `C=C(C)[C@@H]1CC[C@]2(C(=O)N3CCN(C)CC3)CC[C@]3(C)[C@H](CC[C@@H]4[C@@]5(C)CC(CCCNC(C)=O)(CCCNC(C)=O)[C@H](OC(C)=O)C(C)(C)[C@@H]5CC[C@]43C)[C@@H]12`, the growth is 103%.

Turning to `CC(=O)c1nn(-c2ccccc2)/c(=N/N=Cc2cn(-c3ccccc3)nc2-c2cc3ccccc3oc2=O)s1`, the growth is 111%.

In the case of `O=c1ccc2nc(-c3ccccn3)nn(-c3ccccc3)c-2c1`, the growth was 70.7%.

Take `N#CC1=C(N)Oc2c(sc3c(Br)cccc23)C1c1ccccn1` (stereo not given): the growth is 65.3%.

Consider `Nc1nc(CSc2n[nH]c(N)n2)nc(Nc2ccccc2)n1`, for which the growth is 100%.

For the molecule `COC(=O)N/N=C/c1c[n+]([O-])c2ccccc2[n+]1[O-]`, the growth is 105%.

For `CCCCC(NC(=O)CN1C(=O)/C(=C/C(C)=C/c2ccccc2)SC1=S)C(=O)O` (stereo not given), the growth was 104%.

As for `O=C(c1ccc(Nc2nccc(NCCCNc3ccnc4cc(Cl)ccc34)n2)cc1)N1CCCCC1`, the growth is 71.8%.

Consider `Cc1oc2c(Cc3ccc(NC(=O)c4ccc(Cl)cc4)cc3)ncnc2c1C(=O)NO`, for which the growth was 107%.

As for `O=C(CCN1CCOCC1)Nc1cccc(-n2cc(-c3ccncc3)c(-c3ccc(Cl)c(O)c3)n2)c1`, the growth is 49.6%.

Still in this experiment, the particulars now being: 100 µM.
For `COc1ccc(C(=O)/C=C/c2ccc(OCc3cccc(C(F)(F)F)c3)c(OC)c2)cc1OC`, the growth was 46.3%.
